Source: paper PMC12820563, “FoxP3 forms a head-to-head dimer in vivo and stabilizes its multimerization on adjacent microsatellites”
Whole data set: some 16,000 sequences, median “rpm ratio (pull-down/input)” near 0.94, cut for the highest 2% near 1.7. The full list was thinned out, with the highest values kept by preference.

What follows are sequences tested against T1, MBP-FoxP1dN (Mus musculus, UniProt P58462 326-579) (assay: PD-seq (MBP pull-down with sequencing); 20 mM Tris-HCl pH 7.5, 100 mM NaCl, 1.5 mM MgCl2, 0.4 uM protein, 0.1 uM dsDNA library, 30 min, room temperature, amylose pull-down; high values mean tight binding). Settings: protein: recombinant; tags: His6-MBP; chain copies: 2; dsDNA, one strand shown.
T1 sequence: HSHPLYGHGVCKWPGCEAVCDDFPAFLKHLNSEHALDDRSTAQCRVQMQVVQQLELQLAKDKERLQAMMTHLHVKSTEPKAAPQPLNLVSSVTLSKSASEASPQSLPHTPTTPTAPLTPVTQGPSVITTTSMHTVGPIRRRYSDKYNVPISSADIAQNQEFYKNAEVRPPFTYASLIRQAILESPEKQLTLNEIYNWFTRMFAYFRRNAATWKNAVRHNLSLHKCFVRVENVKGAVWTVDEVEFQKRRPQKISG
In short: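 In Tris pH 7.5 buffer with NaCl and MgCl2, 0.4 µM His6-MBP-tagged mouse FoxP3 or FoxP1 fragment lacking the N-terminus, from E. coli, met 0.1 µM Klenow-filled double-stranded degenerate DNA library for 30 min at room temperature. Three washes on amylose resin followed capture of the complexes, then proteinase K release of DNA, PCR barcoding and Illumina sequencing. Binding is taken as pooled-replicate reads-per-million enrichment of pull-down relative to input.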

Row | Sequence | binding signal
1 | GATGATTGTTCTCCCAGCTGATGAATTGAGGTCCTCGAGTAAACAAATTTTCCTAATCTTTCTGTTCAAGCGCCATCTAC | 0.772 RPM ratio (pull-down/input)
2 | GATGATTGTTCTCCCAGCTGATGAATTGATCTTCTCGAGTAAACAAATTTTCCTAATCTTTCTGTTCAAGCGCCATCTAC | 0.956 RPM ratio (pull-down/input)
3 | GATGATTGTTCTCCCAGCTGATGAATTCAGGTTGTCGAGTAAACAAATTTTCCTAATCTTTCTGTTCAAGCGCCATCTAC | 1 RPM ratio (pull-down/input)
4 | GATGATTGTTCTCCCAGCTGATGAATTATTATGATCGAGTAAACAAATTTTCCTAATCTTTCTGTTCAAGCGCCATCTAC | 1.41 RPM ratio (pull-down/input)
5 | GATGATTGTTCTCCCAGCTGATGAATTGACACAATCGAGTAAACAAATTTTCCTAATCTTTCTGTTCAAGCGCCATCTAC | 1.75 RPM ratio (pull-down/input)
6 | GATGATTGTTCTCCCAGCTGATGAATTGCGTGCCTCGAGTAAACAAATTTTCCTAATCTTTCTGTTCAAGCGCCATCTAC | 1.09 RPM ratio (pull-down/input)
7 | GATGATTGTTCTCCCAGCTGATGAATTCGGGGCCTCGAGTAAACAAATTTTCCTAATCTTTCTGTTCAAGCGCCATCTAC | 0.744 RPM ratio (pull-down/input)
8 | GATGATTGTTCTCCCAGCTGATGAATTTCCTACCTCGAGTAAACAAATTTTCCTAATCTTTCTGTTCAAGCGCCATCTAC | 0.823 RPM ratio (pull-down/input)
9 | GATGATTGTTCTCCCAGCTGATGAATTTGGCGTCTCGAGTAAACAAATTTTCCTAATCTTTCTGTTCAAGCGCCATCTAC | 0.85 RPM ratio (pull-down/input)
10 | GATGATTGTTCTCCCAGCTGATGAATTCCTAGGTTCGAGTAAACAAATTTTCCTAATCTTTCTGTTCAAGCGCCATCTAC | 0.762 RPM ratio (pull-down/input)
11 | GATGATTGTTCTCCCAGCTGATGAATTCAGCACTTCGAGTAAACAAATTTTCCTAATCTTTCTGTTCAAGCGCCATCTAC | 0.847 RPM ratio (pull-down/input)
12 | GATGATTGTTCTCCCAGCTGATGAATTAAATTAATCGAGTAAACAAATTTTCCTAATCTTTCTGTTCAAGCGCCATCTAC | 1.01 RPM ratio (pull-down/input)
13 | GATGATTGTTCTCCCAGCTGATGAATTTATATTATCGAGTAAACAAATTTTCCTAATCTTTCTGTTCAAGCGCCATCTAC | 2.04 RPM ratio (pull-down/input)
14 | GATGATTGTTCTCCCAGCTGATGAATTATCGTGTTCGAGTAAACAAATTTTCCTAATCTTTCTGTTCAAGCGCCATCTAC | 1.08 RPM ratio (pull-down/input)
15 | GATGATTGTTCTCCCAGCTGATGAATTGTTTGGATCGAGTAAACAAATTTTCCTAATCTTTCTGTTCAAGCGCCATCTAC | 1.65 RPM ratio (pull-down/input)
16 | GATGATTGTTCTCCCAGCTGATGAATTGAATATATCGAGTAAACAAATTTTCCTAATCTTTCTGTTCAAGCGCCATCTAC | 1.04 RPM ratio (pull-down/input)

Row | Sequence | binding signal
17 | GATGATTGTTCTCCCAGCTGATGAATTGAGTCAATCGAGTAAACAAATTTTCCTAATCTTTCTGTTCAAGCGCCATCTAC | 1.01 RPM ratio (pull-down/input)
18 | GATGATTGTTCTCCCAGCTGATGAATTATGTGTTTCGAGTAAACAAATTTTCCTAATCTTTCTGTTCAAGCGCCATCTAC | 1.51 RPM ratio (pull-down/input)
19 | GATGATTGTTCTCCCAGCTGATGAATTACCGCGATCGAGTAAACAAATTTTCCTAATCTTTCTGTTCAAGCGCCATCTAC | 0.929 RPM ratio (pull-down/input)
20 | GATGATTGTTCTCCCAGCTGATGAATTTTCTAATTCGAGTAAACAAATTTTCCTAATCTTTCTGTTCAAGCGCCATCTAC | 1.05 RPM ratio (pull-down/input)
21 | GATGATTGTTCTCCCAGCTGATGAATTATATCTGTCGAGTAAACAAATTTTCCTAATCTTTCTGTTCAAGCGCCATCTAC | 1.08 RPM ratio (pull-down/input)
22 | GATGATTGTTCTCCCAGCTGATGAATTACCCATATCGAGTAAACAAATTTTCCTAATCTTTCTGTTCAAGCGCCATCTAC | 1.07 RPM ratio (pull-down/input)
23 | GATGATTGTTCTCCCAGCTGATGAATTGAAAGCCTCGAGTAAACAAATTTTCCTAATCTTTCTGTTCAAGCGCCATCTAC | 0.795 RPM ratio (pull-down/input)
24 | GATGATTGTTCTCCCAGCTGATGAATTGTCACCATCGAGTAAACAAATTTTCCTAATCTTTCTGTTCAAGCGCCATCTAC | 1.13 RPM ratio (pull-down/input)
25 | GATGATTGTTCTCCCAGCTGATGAATTACTATTATCGAGTAAACAAATTTTCCTAATCTTTCTGTTCAAGCGCCATCTAC | 1.87 RPM ratio (pull-down/input)
26 | GATGATTGTTCTCCCAGCTGATGAATTATTTATATCGAGTAAACAAATTTTCCTAATCTTTCTGTTCAAGCGCCATCTAC | 1.75 RPM ratio (pull-down/input)
27 | GATGATTGTTCTCCCAGCTGATGAATTTTTAAGTTCGAGTAAACAAATTTTCCTAATCTTTCTGTTCAAGCGCCATCTAC | 0.97 RPM ratio (pull-down/input)
28 | GATGATTGTTCTCCCAGCTGATGAATTGTGATGCTCGAGTAAACAAATTTTCCTAATCTTTCTGTTCAAGCGCCATCTAC | 1.54 RPM ratio (pull-down/input)
29 | GATGATTGTTCTCCCAGCTGATGAATTGTTGTTCTCGAGTAAACAAATTTTCCTAATCTTTCTGTTCAAGCGCCATCTAC | 2.58 RPM ratio (pull-down/input)
30 | GATGATTGTTCTCCCAGCTGATGAATTTTGTATATCGAGTAAACAAATTTTCCTAATCTTTCTGTTCAAGCGCCATCTAC | 2.33 RPM ratio (pull-down/input)
31 | GATGATTGTTCTCCCAGCTGATGAATTCCTGTATTCGAGTAAACAAATTTTCCTAATCTTTCTGTTCAAGCGCCATCTAC | 1.3 RPM ratio (pull-down/input)
32 | GATGATTGTTCTCCCAGCTGATGAATTCGTTATTTCGAGTAAACAAATTTTCCTAATCTTTCTGTTCAAGCGCCATCTAC | 1.14 RPM ratio (pull-down/input)
